Experiment [1] has as its target Acetylcholinesterase (Homo sapiens) (UniProt P22303). Nature of the experiment: Acetylcholinesterase (AChE) small molecule antagonists: colormetric cell-based qHTS assay (AID 1347395). Further: nearly all actives have a fitted effect of over 30% in size. Further: potency means the concentration at half of the fitted maximal effect. The essentials: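 Colorimetric read-out: DTNB detects thiocholine released when cellular AChE in SH-SY5Y cells hydrolyses acetylthiocholine. Cells attached overnight, received compound for 30 min at 37 C, then substrate mix for 90 min at 37 C.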

Experiment [2] has the same target. Nature of the experiment: Acetylcholinesterase (AChE) small molecule antagonists: enzyme-based qHTS assay (AID 1347397). Further: nearly all actives have a fitted effect of over 55% in size. Conditions: Potency: AChE enzyme activity inhibition; outcome: AChE enzyme activity inhibition. The method, boiled down:
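Absorbance-based detection of thiocholine with DTNB served as the read-out. Recombinant human AChE was exposed to compound for 30 min at RT before a 10 min RT incubation with acetylthiocholine.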

The target is the same in experiment [3]. Description: Acetylcholinesterase (AChE) small molecule antagonists: enzyme-based qHTS assay with human liver microsomes (AID 1347399). Further: nearly all actives have a fitted effect of over 60% in size. Conditions: Potency: qHTS inhibition; outcome: qHTS inhibition. The method, boiled down: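 Recombinant human AChE (50 mU/mL in the enzyme mix) and human liver microsomes (0.25 mg/mL final) were preincubated with compound and NADPH (0.25 mg/mL final) for 30 min at 37 C. Acetylthiocholine/DTNB was then added; thiocholine was read colorimetrically after 10 min at room temperature.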
(In general: Quantitative high-throughput screening tests each substance at several concentrations.)

For experiment [4] the target is unchanged. Nature of the experiment: Acetylcholinesterase (AChE) small molecule antagonists: fluorescence cell-based qHTS assay (AID 1347398). Further: nearly all actives have a fitted effect of over 50% in size. Further: potency means the concentration at half of the fitted maximal effect. The settings on record: Potency: AChE activity; outcome: AChE activity. The essentials: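 Fluorimetric cell-based assay: intact SH-SY5Y cells, 30 min compound preincubation at 37 C, acetylthiocholine substrate with thiol probe Thiolite Green, 40 min RT development, fluorescence 490/520 nm.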

Several values for one entry are separate records, joined by “and”; a condition that tells them apart may be missing. Identical values can stand only once. Unmarked numbers belong to inactive results. Records with an inconclusive call do not appear. Activity calls are given as the source filed them. The call rests on the fitted dose curve.
On the % scale 0 is the no-effect control and ±100 the full control effect.

Acetylcholinesterase (Homo sapiens), sequence (P22303 whole entry, looked up): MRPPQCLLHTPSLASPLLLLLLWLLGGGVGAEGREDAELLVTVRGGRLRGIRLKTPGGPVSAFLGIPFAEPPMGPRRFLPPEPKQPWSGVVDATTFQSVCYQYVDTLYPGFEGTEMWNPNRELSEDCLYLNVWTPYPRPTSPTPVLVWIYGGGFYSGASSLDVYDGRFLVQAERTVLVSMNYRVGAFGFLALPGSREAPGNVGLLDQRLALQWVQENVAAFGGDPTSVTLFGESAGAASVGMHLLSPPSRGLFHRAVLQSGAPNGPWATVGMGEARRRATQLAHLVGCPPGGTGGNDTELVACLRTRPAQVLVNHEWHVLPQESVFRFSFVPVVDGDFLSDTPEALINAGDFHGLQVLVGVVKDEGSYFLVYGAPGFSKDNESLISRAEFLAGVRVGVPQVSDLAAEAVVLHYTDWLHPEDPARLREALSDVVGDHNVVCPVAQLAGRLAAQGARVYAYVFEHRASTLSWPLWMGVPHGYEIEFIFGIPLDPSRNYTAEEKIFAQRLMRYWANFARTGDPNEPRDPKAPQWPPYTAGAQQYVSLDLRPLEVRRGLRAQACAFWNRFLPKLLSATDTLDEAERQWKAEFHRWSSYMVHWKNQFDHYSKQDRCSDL

As for `COc1nccnc1NS(=O)(=O)c1ccc(N)cc1`, the Potency result in experiment [1], in experiment [2] and in experiment [3] was “inactive” in each case.

Regarding `CC(=O)c1ccc2ccccc2c1`, the Potency result in experiment [1], in experiment [2] and in experiment [3] was “inactive” each time.

With `CC(C)(Oc1ccc(Cl)cc1)C(=O)O`, the Potency result in experiment [1], in experiment [2] and in experiment [3] was “inactive” each time.

`O=[N+]([O-])c1ccc(F)cc1F`: the Potency entry in experiment [1], in experiment [2] and in experiment [3] was “inactive” in each case.

As for `CC1=CC(C)(C)Nc2ccccc21`, the Potency result in experiment [1], in experiment [2] and in experiment [3] was “inactive” in each case.

For the compound `[Cl][Bi]([Cl])([c]1ccccc1)([c]1ccccc1)[c]1ccccc1`, the Potency entry in experiment [1], in experiment [2] and in experiment [3] was “inactive” throughout.

As for `CCCCCC(=O)O[C@]1(C(C)=O)CC[C@H]2[C@@H]3CCC4=CC(=O)CC[C@]4(C)[C@H]3CC[C@@]21C`, the Potency entry in experiment [1], in experiment [2] and in experiment [3] was “inactive” in each case.

For the compound `O=C(O)c1ccccc1OP(=O)(O)O`, the Potency entry in experiment [1], in experiment [2] and in experiment [3] was “inactive” in each case.

Take `COc1cc(NC(=O)CC(C)=O)c(OC)cc1Cl`: the Potency result in experiment [1], in experiment [2] and in experiment [3] was “inactive” each time.

Consider `CCCCC(CC)COP(=O)(O)OCC(CC)CCCC` (centres undefined), for which the Potency entry in experiment [1], in experiment [2] and in experiment [3] was “inactive” throughout.

Turning to `CCOC(=O)c1ccc(N)cc1`, the Potency result in experiment [1], in experiment [2] and in experiment [3] was “inactive” each time.

Turning to `C=CC(=O)OCCCCCCCCCC`, the Potency entry in experiment [1], in experiment [2] and in experiment [3] was “inactive” throughout.

As for `C1CCC(SSC2CCCCC2)CC1`, the Potency result in experiment [1], in experiment [2] and in experiment [3] was “inactive” in each case.

With `CC1=NN(c2ccc(C(=O)O)cc2)C(=O)C1`, the Potency result in experiment [1], in experiment [2] and in experiment [3] was “inactive” throughout.

Take `O=Cc1ccccc1C=O`: the Potency entry in experiment [1], in experiment [2] and in experiment [3] was “inactive” throughout.

As to `CCOc1ccc(NC(=O)CC(C)O)cc1` (centres undefined), the Potency entry in experiment [1], in experiment [2] and in experiment [3] was “inactive” in each case.

Consider `C/C=C(\C)C(=O)OCCc1ccccc1`, for which the Potency entry in experiment [1], in experiment [2] and in experiment [3] was “inactive” each time.

For `O=c1[nH]c2ccccc2n1CCCN1CCN(C(c2ccccc2)c2ccccc2)CC1`, the Potency result in experiment [1], in experiment [2] and in experiment [3] was “inactive” in each case.

For the compound `O=C(O)Cc1ccc(Cl)cc1Cl`, the Potency result in experiment [1], in experiment [2] and in experiment [3] was “inactive” throughout.

Regarding `O=C1OC(c2ccc(O)cc2)(c2ccc(O)cc2)c2ccccc21`, in experiment [1], the Potency was 35.6 µM (active) and 24.5 µM (active). The Potency result in experiment [2] and in experiment [3] was “inactive” throughout.

Take `O=C(NS(=O)(=O)/C=C/c1ccccc1)c1ccc(F)cc1Cl`: the Potency entry in experiment [1], in experiment [2] and in experiment [3] was “inactive” throughout.

For `O=C1[C@@H]2[C@H]3CC[C@H](C3)[C@@H]2C(=O)N1CCCCN1CCN(c2ncccn2)CC1`, the Potency entry in experiment [1], in experiment [4] and in experiment [3] was “inactive” in each case.

In the case of `O=C(O)C[C@H](O)C[C@H](O)/C=C/c1c(C2CC2)nc2ccccc2c1-c1ccc(F)cc1`, the activity, negative = inhibition in experiment [1] is -0.67% [at 23.6 µM]. Also, the activity change, negative = inhibition in experiment [4] is 8.09% [at 23.8 µM]; in experiment [3], -1.12% [at 23.6 µM].

Regarding `Cn1cnc([N+](=O)[O-])c1Sc1ncnc2nc[nH]c12`, the Potency entry in experiment [1], in experiment [4] and in experiment [3] was “inactive” in each case.

On to `O=[N+]([O-])c1ccc(O)cc1C(F)(F)F`, for which the Potency result in experiment [2] and in experiment [4] was “inactive” in each case.

Turning to `NS(=O)(=O)c1cc2c(cc1Cl)CN(C1CCCCC1)C2=O`, the Potency result in experiment [1], in experiment [4] and in experiment [3] was “inactive” throughout.

For the compound `O=C(Nc1ccccc1)Nc1ccccc1`, the Potency entry in experiment [2], in experiment [4] and in experiment [3] was “inactive” throughout.

Consider `CCCC(=O)C(C)=O`, for which the Potency result in experiment [1] and in experiment [3] was “inactive” each time.

Turning to `CN(C)CCOC(=O)C(c1ccccc1)C1(O)CCCC1` (centres undefined), the Potency result in experiment [1], in experiment [4] and in experiment [3] was “inactive” throughout.

As for `O=Cc1cccc([N+](=O)[O-])c1`, the Potency result in experiment [1], in experiment [4] and in experiment [3] was “inactive” in each case.

Regarding `CN(C)c1ccncc1`, the Potency entry in experiment [2], in experiment [4] and in experiment [3] was “inactive” throughout.

Turning to `CC(C)(C)C1CCC(O)CC1` (centres undefined), the Potency entry in experiment [2], in experiment [4] and in experiment [3] was “inactive” throughout.

Take `CC(=O)OC/C=C(C)/C=C/C=C(C)/C=C/C1=C(C)CCCC1(C)C`: the Potency result in experiment [2], in experiment [4] and in experiment [3] was “inactive” each time.

Consider `CC(=O)OC(C(=O)c1ccccc1)c1ccccc1` (centres undefined), for which the Potency entry in experiment [1], in experiment [4] and in experiment [3] was “inactive” in each case.

Turning to `CC(Oc1cc(Cl)ccc1Cl)C(=O)O` (centres undefined), the Potency result in experiment [1], in experiment [4] and in experiment [3] was “inactive” throughout.

In the case of `CCCCCCO`, the Potency entry in experiment [1], in experiment [4] and in experiment [3] was “inactive” each time.

Take `C[C@H]1O[C@H](O[C@H]2[C@H](O)[C@@H](O)[C@@H](O[C@H]3[C@H](O)[C@@H](O)[C@H](O)O[C@@H]3CO)O[C@@H]2CO)[C@H](O)[C@@H](O)[C@@H]1N[C@H]1C=C(CO)[C@@H](O)[C@H](O)[C@H]1O`: the Potency result in experiment [1], in experiment [4] and in experiment [3] was “inactive” each time.

As to `Cc1cnc(C(=O)NCCc2ccc(S(=O)(=O)NC(=O)NC3CCCCC3)cc2)cn1`, the Potency result in experiment [2] and in experiment [4] was “inactive” each time.

Consider `SC1CCCC1`, for which the Potency result in experiment [1], in experiment [4] and in experiment [3] was “inactive” in each case.

Turning to `O=C(c1ccccc1)c1ccc(O)cc1`, the Potency entry in experiment [1], in experiment [4] and in experiment [3] was “inactive” in each case.

As for `O=C(O)C1=NN(c2ccc(S(=O)(=O)O)cc2)C(=O)C1`, the Potency result in experiment [2] and in experiment [4] was “inactive” in each case.

`CC(C)CC(C)(C)C`: the Potency entry in experiment [1], in experiment [4] and in experiment [3] was “inactive” each time.

On to `C=C(C)C(=O)OC(C)C`, for which the Potency entry in experiment [2], in experiment [4] and in experiment [3] was “inactive” throughout.

On to `CCCCCCCCCCOC(C)=O`, for which the Potency result in experiment [1], in experiment [4] and in experiment [3] was “inactive” each time.

Consider `CCCCCCCCCCO[C@@H]1O[C@H](CO)[C@@H](O)[C@H](O)[C@H]1O`, for which the Potency result in experiment [1], in experiment [4] and in experiment [3] was “inactive” throughout.

Take `O=C(O[C@@H](C(=O)O)[C@@H](OC(=O)c1ccccc1)C(=O)O)c1ccccc1`: the Potency entry in experiment [1], in experiment [4] and in experiment [3] was “inactive” each time.

Regarding `CCOC(=O)C(C)C(C)=O` (centres undefined), the Potency result in experiment [2], in experiment [4] and in experiment [3] was “inactive” throughout.

On to `Cc1c(Cl)c(=O)oc2cc(O)ccc12`, for which the results for the Potency in experiment [1] and in experiment [4] were 35.6 µM (active) and 71 µM (active), respectively. In addition, the Potency result in experiment [3] is “inactive”.

Regarding `CCn1nc(C)c2c1C(=O)NCC(c1ccc(O)cc1)=N2`, the Potency result in experiment [1], in experiment [4] and in experiment [3] was “inactive” throughout.

Turning to `CC(=O)Oc1ccc([N+](=O)[O-])cc1CCl`, the Potency result in experiment [1], in experiment [4] and in experiment [3] was “inactive” each time.

Regarding `NC(=O)c1nc(-c2cccc(-c3cc(F)ccc3OCC(F)(F)C(F)(F)F)c2)n[nH]1`, the Potency entry in experiment [1], in experiment [4] and in experiment [3] was “inactive” in each case.

Turning to `CC(C)Cc1ccc(CC(=O)O)cc1`, the Potency entry in experiment [1], in experiment [4] and in experiment [3] was “inactive” throughout.

Turning to `Nc1cc(Cl)c(-c2cc(Cl)c(N)cc2Cl)cc1Cl`, the Potency result in experiment [1], in experiment [4] and in experiment [3] was “inactive” throughout.

For `Nc1ccc(Nc2ccccc2)cc1`, the Potency result in experiment [1], in experiment [4] and in experiment [3] was “inactive” in each case.

`CC(=O)[C@H]1CC[C@H]2[C@@H]3CCC4=CC(=O)CC[C@]4(C)[C@H]3CC[C@]12C`: the Potency was 39.7 µM (active) and 35.6 µM (active) in experiment [1]; 28.1 µM (active) and 31.7 µM (active) in experiment [4]. The Potency entry in experiment [3] is “inactive”.

With `Cc1ccc(C(C)(C)C)cc1`, the Potency result in experiment [1], in experiment [4] and in experiment [3] was “inactive” in each case.

In the case of `CCCCc1ccc(Cl)cc1`, the Potency entry in experiment [1], in experiment [4] and in experiment [3] was “inactive” throughout.

Take `O=C(c1ccccc1)c1ccc(Cl)cc1`: the Potency entry in experiment [1], in experiment [4] and in experiment [3] was “inactive” in each case.

Regarding `O=C(O)COc1nn(Cc2ccccc2)c2ccccc12`, the Potency result in experiment [1], in experiment [4] and in experiment [3] was “inactive” throughout.

Regarding `CCCCCCC/C=C/C=O`, the Potency result in experiment [1], in experiment [4] and in experiment [3] was “inactive” in each case.

With `CCOC(=O)O[C@H](C)OC(=O)c1ccc2c(c1)cc(C(=O)NC1CCN(C(C)C)CC1)n2Cc1cc(-c2ccc(Cl)s2)on1`, the Potency result in experiment [1] and in experiment [3] was “inactive” throughout. Besides, the Potency in experiment [4] was 41.8 µM (active).

Take `CC(C)CCCCCCOC(=O)c1ccc(C(=O)OCCCCCCC(C)C)c(C(=O)OCCCCCCC(C)C)c1`: the Potency entry in experiment [2], in experiment [4] and in experiment [3] was “inactive” throughout.

Consider `C/C=C/c1ccc(OC)c(OC)c1`, for which the Potency result in experiment [2], in experiment [4] and in experiment [3] was “inactive” each time.

Regarding `Cc1cc(C)c(S(=O)(=O)O)cc1N=Nc1cc(S(=O)(=O)O)c2ccccc2c1O`, the Potency result in experiment [2], in experiment [4] and in experiment [3] was “inactive” throughout.

As to `CN1CCN(N)CC1`, the Potency result in experiment [2], in experiment [4] and in experiment [3] was “inactive” each time.

As to `C[C@H]1C[C@H]2[C@@H]3CCC4=CC(=O)C=C[C@]4(C)[C@@]3(F)[C@@H](O)C[C@]2(C)[C@@]1(O)C(=O)COP(=O)(O)O`, the Potency result in experiment [2], in experiment [4] and in experiment [3] was “inactive” throughout.

Source of the values: PubChem BioAssay (Tox21).
